Bioassay records as filed in PubChem.
TDP1 inh = blocks human tyrosyl-DNA phosphodiesterase 1; Q9NUW8; recombinant TDP1, AlphaScreen DNA substrate cleavage; Potency, µM (doses to about 130 µM), most hits filed as inhibitors; 350,000 compounds, 0.28% hits; note: nearly all actives have a fitted effect of over 40% in size
Target sequence (Q9NUW8 whole entry, looked up): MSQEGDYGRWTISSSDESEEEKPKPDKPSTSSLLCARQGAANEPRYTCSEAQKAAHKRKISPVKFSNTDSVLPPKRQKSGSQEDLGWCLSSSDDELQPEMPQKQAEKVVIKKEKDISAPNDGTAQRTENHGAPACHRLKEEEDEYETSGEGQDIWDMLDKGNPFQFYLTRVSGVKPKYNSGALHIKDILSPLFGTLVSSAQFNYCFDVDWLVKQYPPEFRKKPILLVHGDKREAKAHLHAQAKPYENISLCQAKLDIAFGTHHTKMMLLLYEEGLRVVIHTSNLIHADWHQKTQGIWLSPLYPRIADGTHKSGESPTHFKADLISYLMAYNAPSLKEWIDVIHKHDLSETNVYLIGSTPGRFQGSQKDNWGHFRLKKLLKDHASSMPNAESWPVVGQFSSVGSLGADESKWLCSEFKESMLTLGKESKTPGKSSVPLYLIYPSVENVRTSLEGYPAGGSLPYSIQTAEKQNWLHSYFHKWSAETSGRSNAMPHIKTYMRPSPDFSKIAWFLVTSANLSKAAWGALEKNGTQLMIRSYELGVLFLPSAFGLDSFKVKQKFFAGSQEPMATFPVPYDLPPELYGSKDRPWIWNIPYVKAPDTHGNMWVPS
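Compounds were preincubated with Tdp1 (1 nM final) for 15 min at room temperature before substrate (15 nM final) started a 5 min reaction; beads (10 ug/ml final) were then added for 10 min before AlphaScreen detection.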
ClpP mod = qHTS Assay for Activators of ClpP | purified B. subtilis ClpP, FRET peptide cleavage, 20 min | Potency, µM (top dose mostly 57.5 µM) | 340,000 compounds, 1.9% hits | AID 651965, 2013; active = well fitted falling curve with a large enough effect; inconclusive = small, poorly fitted or top-dose-only effect; inactive = no such curve, though single readings can be large or run the other way; note: the source files actives as falling curves though it sought activators and does not explain the sign; nearly all actives have a fitted effect of over 65% in size
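Purified B. subtilis ClpP, 10 microg/mL final in Tris/HCl pH8 with KCl, BSA, glycerol and Tween-20, cleaved an Abz/nitrotyrosine-quenched decapeptide. Fluorescence (ex 320, em 430) was read at 0 and 20 min at room temperature. Delta was normalized to 5.8 microM ADEP and DMSO/no-enzyme controls.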
DT40 TDP1 CPT = growth inhibition of DT40 Tdp1-/-;hTDP1 cells with camptothecin (screen for TDP1 inhibitors); chicken DT40 Tdp1-/-;hTDP1 cells + 20 nM CPT, ATP luminescence, 48 h; Potency, µM (doses to about 46.2 µM), actives largely listed as inhibitors; 420,000 compounds, 12% hits; AID 686979; note: nearly all actives have a fitted effect of over 55% in size
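Chicken DT40 Tdp1-/- cells complemented with human TDP1, 400 cells/well, exposed to compounds plus 20 nM camptothecin for at least 48 h at 37 C; viability read as ATP content by CellTiter-Glo luminescence.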
DT40 TDP1 no CPT = qHTS for Inhibitors of human tyrosyl-DNA phosphodiesterase 1 (TDP1): qHTS in cells in absence of CPT; DT40 Tdp1-/- hTDP1 cells, no CPT, ATP luminescence, 48 h; Potency, µM (titrated, usually from 46.2 µM), most hits filed as inhibitors; 420,000 compounds, 15% hits; AID 686978, 2013; note: nearly all actives have a fitted effect of over 55% in size
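Growth kinetics read by CellTiter-Glo luminescence after ≥48 hr at 37 °C. Cells: DT40 Tdp1-/- stably carrying human TDP1, 400 per well, compound exposure in the absence of CPT (DMSO vehicle).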
Numbers stand for hits; [ ] = remark or other dose. This is a sample that favours compounds with a hit; in the whole collection about 17% have one here. Unless noted, calls come from the whole dose curve; as a rule, active = well fitted curve in the direction sought with a large enough effect; inconclusive = small, poorly fitted or top-dose-only effect, or another doubt; inactive = no such curve, though single readings can be large; an effect the other way counts as inactive or inconclusive.

Cc1nc2ccc(NS(=O)(=O)c3c(C)c(C)cc(C)c3C)cc2s1 was read as TDP1 inh inactive, ClpP mod inactive, DT40 TDP1 CPT inconclusive and DT40 TDP1 no CPT 21µM.
Screening COc1ccc(C(CNc2ncnc3sccc23)N(C)C)cc1OC (centres undefined) returned DT40 TDP1 CPT inactive and DT40 TDP1 no CPT inactive.
Screening Oc1ccc(N=Nc2ccccc2C(F)(F)F)c2cccnc12 returned ClpP mod inactive, DT40 TDP1 CPT 0.82µM and DT40 TDP1 no CPT 1µM.
NC(=O)c1oc2ccccc2c1NC(=O)c1ccco1 was read as TDP1 inh inactive, ClpP mod inactive, DT40 TDP1 CPT inactive and DT40 TDP1 no CPT inconclusive.
CC/C(=N/N=C(/CC)c1ccc(O)cc1)c1ccc(O)cc1 was read as ClpP mod inactive, DT40 TDP1 CPT 15µM and DT40 TDP1 no CPT 8.2µM.
Cc1cccc(OCC(=O)NCC2(N3CCN(C)CC3)CCCCC2)c1C was read as TDP1 inh inactive, ClpP mod inactive, DT40 TDP1 CPT inconclusive and DT40 TDP1 no CPT inconclusive.
C(=C\c1ccnc2ccccc12)/c1ccnc2ccccc12 was read as ClpP mod inactive, DT40 TDP1 CPT inconclusive and DT40 TDP1 no CPT 18µM.
COc1ccc(C(=O)N2CCC3(CCCN(C(=O)NC(C)C)C3)CC2)cc1 was read as DT40 TDP1 CPT inactive and DT40 TDP1 no CPT inactive.
Screening CCCC(=O)N/C(N)=N/c1nc(C)c2cc(C)ccc2n1 returned TDP1 inh inactive, DT40 TDP1 CPT 18.4µM and DT40 TDP1 no CPT 23.1µM.
COc1ccc(CC(=O)N[C@@H](CCSC)C(=O)N2CCC3(CC2)NCCc2[nH]cnc23)cc1 was read as TDP1 inh inactive, ClpP mod inactive, DT40 TDP1 CPT inactive and DT40 TDP1 no CPT inactive.
CCCN1CCC(=O)N([C@H](CO)c2ccccc2)CC1 was read as ClpP mod inactive, DT40 TDP1 CPT inactive and DT40 TDP1 no CPT inactive.
`CCOc1ccc(NS(=O)(=O)c2ccc3c(c2)NC(=O)CCS3)cc1` gave TDP1 inh inactive, ClpP mod inactive, DT40 TDP1 CPT inconclusive and DT40 TDP1 no CPT 12µM.
`Cc1cc(F)ccc1N1CCC(N2CCN(CCC(C)C)C(CCO)C2)CC1` (centres undefined) gave TDP1 inh inactive, DT40 TDP1 CPT inconclusive and DT40 TDP1 no CPT 23.1µM.
COc1ccc(-c2nnc3n(CCc4ccccc4)c(=O)c4ccccc4n23)c(OC)c1 was read as TDP1 inh inactive, ClpP mod inactive, DT40 TDP1 CPT 18.4µM and DT40 TDP1 no CPT 13µM.
`Cc1nn(-c2ccccc2)c(C)c1N` gave TDP1 inh inactive, DT40 TDP1 CPT inactive and DT40 TDP1 no CPT inactive.
Screening Cc1cc(OCC(=O)Nc2cc(S(=O)(=O)N3CCOCC3)ccc2N2CCCC2)ccc1C(C)C returned TDP1 inh inactive, ClpP mod inactive, DT40 TDP1 CPT 12µM and DT40 TDP1 no CPT 8.2µM.
Screening Nc1nc(Sc2c([N+](=O)[O-])cc(C(F)(F)F)cc2[N+](=O)[O-])n[nH]1 returned TDP1 inh inactive, ClpP mod inactive, DT40 TDP1 CPT 7.31µM and DT40 TDP1 no CPT 20.6µM.
For Cn1c(=O)n(C)c2cc(N3CCOCC3)c(NC(=O)c3ccccc3Br)cc21 the results were TDP1 inh inactive, ClpP mod inactive, DT40 TDP1 CPT inconclusive and DT40 TDP1 no CPT inactive.
Screening CCN(CC(=O)NCc1ccc(Cl)cc1)C(=O)c1cnc(Cl)c(Cl)c1 returned TDP1 inh inactive[0.0935 µM], DT40 TDP1 CPT inactive and DT40 TDP1 no CPT inactive.
`Cc1ccc(CNC(=O)CCS(=O)(=O)c2ccc3c(c2)CC(C)N3C(=O)C2CC2)cc1` (centres undefined) gave TDP1 inh inactive, ClpP mod inactive, DT40 TDP1 CPT 7.3µM and DT40 TDP1 no CPT 5.8µM.
COc1cccc(NC(=O)CNc2cc(S(=O)(=O)N3CCOCC3)ccc2N2CCCC2)c1 was read as TDP1 inh inactive, ClpP mod inactive, DT40 TDP1 CPT inconclusive and DT40 TDP1 no CPT inconclusive.
`COc1ccc2c(CC(=O)OCC(=O)N3CCc4ccccc43)coc2c1` gave TDP1 inh inactive, ClpP mod inactive, DT40 TDP1 CPT inconclusive and DT40 TDP1 no CPT 18µM.
Screening Cc1ccc(-c2nc(N3CCN(S(=O)(=O)c4ccc(F)cc4)CC3)c3ccc(Cl)cc3n2)cc1 returned TDP1 inh inactive.
Cn1cc(-c2nc3cnc(N4CCNCC4)nc3n(C)c2=O)c2ccccc21 was read as DT40 TDP1 CPT 5.2µM and DT40 TDP1 no CPT 5.8µM.
Screening Cc1c(C#N)c(N=CN(C)C)c(C(=O)c2ccc(Br)cc2)n1-c1ccc(Cl)cc1 returned TDP1 inh inactive, ClpP mod inactive, DT40 TDP1 CPT 11µM and DT40 TDP1 no CPT inconclusive.
Screening COc1ccc(Cl)cc1C(=O)NNC(=O)c1nn(C)c(=O)c2ccccc12 returned TDP1 inh inactive, ClpP mod inactive, DT40 TDP1 CPT inconclusive and DT40 TDP1 no CPT 16µM.
CCC[C@H](N[C@@H](C)C(=O)N1[C@H](C(=O)O)C[C@@H]2CCCC[C@@H]21)C(=O)OCC was read as ClpP mod inactive, DT40 TDP1 CPT inconclusive and DT40 TDP1 no CPT inconclusive.
For Cc1ccc(Nc2nc(N)nc(COC(=O)c3ccc(Br)o3)n2)cc1 the results were TDP1 inh inactive, ClpP mod inactive, DT40 TDP1 CPT inconclusive and DT40 TDP1 no CPT inconclusive.
`Cc1ccc(Nc2c(-c3ccc(C)o3)nc3ncccn23)cc1` gave DT40 TDP1 CPT inactive and DT40 TDP1 no CPT inactive.
`CC(C)(CO)CNC(=O)CCc1nnc(-c2ccc(-c3ccccc3)cc2)o1` gave ClpP mod inactive, DT40 TDP1 CPT inconclusive and DT40 TDP1 no CPT 21µM.
Cc1ccc(OCCCC(=O)Nc2cc(S(=O)(=O)N3CCOCC3)ccc2N2CCOCC2)cc1 was read as TDP1 inh inactive, ClpP mod inactive, DT40 TDP1 CPT 21µM and DT40 TDP1 no CPT 23µM.
COc1ccc(Cn2c(SCc3ccc(C(=O)NC(C)c4ccccc4)cc3)nc3cccnc32)cc1 (centres undefined) was read as TDP1 inh inactive, ClpP mod inconclusive, DT40 TDP1 CPT inactive and DT40 TDP1 no CPT inconclusive.
Screening O=C(c1ccc(Cl)c(Cl)c1)N1CCC(=O)N(C(COCc2ccc(Cl)cc2)Cc2ccccc2)CC1 (centres undefined) returned TDP1 inh inactive, ClpP mod inactive, DT40 TDP1 CPT inconclusive and DT40 TDP1 no CPT 16µM.
`O=C(NCCN1CCCCC1)c1cccc2c1C(=O)c1ccc(N3CCCC3)cc1S2(=O)=O` gave TDP1 inh inactive, ClpP mod inactive, DT40 TDP1 CPT inactive and DT40 TDP1 no CPT inactive.
CS(=O)(=O)N(CC(=O)Nc1ccc(Br)cc1)c1ccccc1Br was read as TDP1 inh inactive and ClpP mod inactive.
Cc1ccc2nc(-c3ccco3)c(Nc3ccc4c(c3)OCCO4)n2c1 was read as TDP1 inh inactive, ClpP mod inactive, DT40 TDP1 CPT 16.4µM and DT40 TDP1 no CPT inconclusive.
